About 14,000 (4.5%) of roughly 310,000 compounds showed an effect of 50% or more. Effects have a minus sign here. The entries come from a sample that favours strong results as a whole.
target: human ether-à-go-go-related gene (hERG) potassium channel (human, UniProt Q12809); test: primary screen, population patch clamp on CHO cells stably expressing hERG; higher = less effect of the substance
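Further: peak tail current of the secondary pulse compared with the same well before compound.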

human ether-à-go-go-related gene (hERG) potassium channel, sequence (Q12809 whole entry, looked up): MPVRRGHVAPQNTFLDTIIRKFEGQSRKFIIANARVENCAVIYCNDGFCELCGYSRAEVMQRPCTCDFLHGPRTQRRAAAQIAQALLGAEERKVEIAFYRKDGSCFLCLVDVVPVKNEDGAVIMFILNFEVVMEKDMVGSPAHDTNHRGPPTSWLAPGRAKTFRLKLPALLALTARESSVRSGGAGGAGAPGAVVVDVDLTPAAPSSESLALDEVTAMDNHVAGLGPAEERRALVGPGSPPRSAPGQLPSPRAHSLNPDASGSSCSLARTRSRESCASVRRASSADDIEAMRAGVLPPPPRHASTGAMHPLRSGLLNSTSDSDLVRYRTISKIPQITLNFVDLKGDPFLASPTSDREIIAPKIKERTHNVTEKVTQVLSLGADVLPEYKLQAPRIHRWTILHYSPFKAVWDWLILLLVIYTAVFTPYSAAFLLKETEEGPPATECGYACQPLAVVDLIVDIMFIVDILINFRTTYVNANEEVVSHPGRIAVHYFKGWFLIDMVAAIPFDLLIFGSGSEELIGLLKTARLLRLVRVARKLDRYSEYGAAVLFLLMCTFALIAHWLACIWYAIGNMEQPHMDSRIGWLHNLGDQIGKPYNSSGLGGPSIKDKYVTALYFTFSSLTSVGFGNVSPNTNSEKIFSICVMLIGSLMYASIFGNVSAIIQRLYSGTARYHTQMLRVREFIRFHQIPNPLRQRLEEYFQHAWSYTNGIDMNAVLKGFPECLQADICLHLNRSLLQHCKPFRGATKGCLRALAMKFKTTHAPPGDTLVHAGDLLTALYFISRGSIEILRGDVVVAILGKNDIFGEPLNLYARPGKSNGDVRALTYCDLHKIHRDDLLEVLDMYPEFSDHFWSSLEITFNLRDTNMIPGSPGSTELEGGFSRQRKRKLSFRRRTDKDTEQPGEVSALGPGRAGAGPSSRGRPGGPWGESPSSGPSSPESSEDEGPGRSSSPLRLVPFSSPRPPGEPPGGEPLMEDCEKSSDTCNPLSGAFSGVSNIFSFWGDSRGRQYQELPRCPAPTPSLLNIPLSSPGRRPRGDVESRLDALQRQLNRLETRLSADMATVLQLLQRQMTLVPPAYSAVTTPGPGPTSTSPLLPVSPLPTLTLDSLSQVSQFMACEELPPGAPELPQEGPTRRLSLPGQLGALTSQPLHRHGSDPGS

| SMILES | hERG current change (%, negative = inhibition) at 10uM [%] |
| --- | --- |
| Cc1cc(=O)[nH]c(Nc2ccc(Cl)cc2)n1 | 15 |
| Cc1ccsc1C(=O)C1CCCN(Cc2ccn[nH]2)C1 (stereo not drawn) | 6.96 |
| CN(C)C(=O)CSc1nc2ccccc2n1Cc1ccccc1 | -11.8 |
| O=C(COc1ccccc1)NCCc1nc2ccccc2[nH]1 | -6.21 |
| c1ccc2c(c1)OCCOCCOCCOCCOCCOc1ccccc1OCCOCCOCCO2 | -59.2 |
| OC(CNCc1ccccc1F)(c1ccc(F)cc1)c1ccc(F)cc1 | -26.7 |
| Cc1cc(F)ccc1S(=O)(=O)N1CCCOC1CNC(=O)C(=O)NCc1cccnc1 (stereo not drawn) | 7.92 |
| COc1ccc(N2CCN(S(=O)(=O)CCNC(=O)c3ccc(Br)o3)CC2)cc1 | 10.6 |
| CC1CCCCN1C(=S)Nc1ccc(OC(F)F)cc1 (stereo not drawn) | -40.1 |
| Cc1cccn(Cc2c(Cl)cccc2Cl)c1=O | -9.53 |
| CCOC(=O)COc1cc(OCC(=O)OCC)c2c(=O)cc(-c3ccccc3)oc2c1 | -62.6 |
| O=C(NCCc1ccc(Cl)cc1)C1CCCN(c2ncnc3c2nc2n3CCCCC2)C1 (stereo not drawn) | -57.2 |
| CCCc1[nH]n(-c2nc3ccccc3s2)c(=O)c1C=NCCCOC | -57.2 |
| O=S(=O)(c1cccs1)N1CCc2ccccc2C1 | -5.63 |
| CCc1cccc(NC(=S)N(CCN(C)C)C(C)c2ccncc2)c1 (stereo not drawn) | -44 |
| CCOCCCNC(=O)C1CCN(S(=O)(=O)c2ccc3nc4c(c(C(=O)O)c3c2)CCCCC4)CC1 | 49.4 |
| CN(C)CCCN(Cc1cc2cc3c(cc2[nH]c1=O)OCO3)C(=S)NCc1ccco1 | -19.2 |
| O=C(NCC(c1ccco1)N1CCCCC1)c1ccc(NS(=O)(=O)c2ccc(F)cc2)cc1 (stereo not drawn) | -13 |
| COc1cc(OC)cc(OC(=O)C2CCN(C(=O)c3ccc(Cl)cc3)CC2)c1 | -33.9 |
| Cc1cnc(CN2CCc3c([nH]c4ccccc34)C2C2CCCCC2)[nH]1 (stereo not drawn) | -62.6 |
| COc1ccc(OC)c(C(=O)NC(CC(N)=O)c2ccc(N3CCC(Cc4ccccc4)CC3)c([N+](=O)[O-])c2)c1 (stereo not drawn) | -5.07 |
| COc1cc(C2C(=O)N(C3CCCC3)CC(=O)N2Cc2ccco2)ccc1OC(C)C (stereo not drawn) | -27.6 |

| SMILES | hERG current change (%, negative = inhibition) at 10uM [%] |
| --- | --- |
| COc1ccc(NC(=O)CN(C)S(=O)(=O)c2cccc3nsnc23)cc1 | -21.9 |
| Cc1nnc(SCC(=O)N/N=C/c2ccc(-c3ccc(C)c(Cl)c3)o2)s1 | -1.51 |
| CCn1c(SCC(=O)N/N=C/C=C\c2ccccc2[N+](=O)[O-])nnc1-c1ccccc1 | -67 |
| COc1ccc(Oc2ccc(C(F)(F)F)cc2NC(=O)c2ccc(F)cc2)cc1 | 6.56 |
| CC(C)c1ccccc1OCCNC(=O)c1cccnc1 | -1.33 |
| O=C(CSc1nc(-c2ccc(Cl)cc2)[nH]c(=O)n1)Nc1cccc(Cl)c1 | 22.3 |
| Cn1c(CN2CCCC2)nc2cc(NC(=O)COc3ccc([N+](=O)[O-])cc3)ccc21 | -38.6 |
| CCOc1cc(/C=C2/N=C(c3ccc4c(c3)OCO4)OC2=O)ccc1OC(C)=O | 9.87 |
| Br.CC1CCCC(C)N1Cc1cn2ccccc2n1 (stereo not drawn) | 7.29 |
| COc1ccccc1N1CCN(S(=O)(=O)c2ccc(-n3cnnn3)c(C)c2)CC1 | -13.7 |
| O=C(Cc1ccsc1)N1CCc2c([nH]c3ccccc23)C1c1ccccn1 (stereo not drawn) | 4.87 |
| COc1ccc(-c2csc(NC(=O)Cc3ccccc3F)n2)cc1OC | 2.29 |
| CC(OC(=O)c1ccccc1NCc1ccco1)C(=O)Nc1ncc(Cl)cc1Cl (stereo not drawn) | 2.95 |
| O=[N+]([O-])c1ccc(N2CCC(=NOCc3ccc(Cl)cc3)CC2)cc1 | -54.5 |
| O=C(ONC1=NCCCCC1)c1ccc([N+](=O)[O-])cc1 | -5.87 |
| COCC(=O)Nc1cc(=O)n(C)c(=O)n1C | 4.94 |
| CC(=O)NCCn1c(SCc2ccc(C)cc2)nc2ccccc2c1=O | -31.2 |
| CCc1nnc(NC(=O)c2cc(S(=O)(=O)N(CC)CC)ccc2Cl)s1 | -7.31 |
| CN(Cc1nc2ccccc2c(=O)[nH]1)Cc1cc(=O)oc2ccc3ccccc3c12 | -10.1 |
| Cc1ccc(-n2cc(CCCCCCCCC(=O)O)nn2)cc1 | -12.3 |
| Br.CC1CCN(Cc2nnnn2-c2cccc([N+](=O)[O-])c2)CC1 | -10.8 |
| COc1ccc(OC)c(CN2CCC(CNC(=O)Nc3cccc(Cl)c3)CC2)c1 | -60.8 |

| SMILES | hERG current change (%, negative = inhibition) at 10uM [%] |
| --- | --- |
| COc1cc(/C=N/NC(=O)c2ccc(Cl)cc2)ccc1OCC(=O)N1CC(C)OC(C)C1 (stereo not drawn) | -18.3 |
| COc1cc(CN2CCCC(N3CCN(c4ccc(F)cc4)CC3)C2)ccc1F (stereo not drawn) | -64.4 |
| CC(=O)N1CCN(C(=O)c2cc(-c3cccc4ccccc34)nc3ccccc23)CC1 | -28.9 |
| Cc1ncc(CN2CCC(C(=O)Nc3ccc(-n4cccn4)cc3)CC2)s1 | -21.2 |
| CCOC(=O)Cc1csc(NC(=O)CSc2nnc(-c3cccnc3)n2Cc2ccco2)n1 | -30.5 |
| Cc1oc2ccc(O)c(CN(C)C)c2c1C(=O)c1ccccc1 | -42.4 |
| CCOc1ccccc1N1CCN(C(=O)CNC(=O)c2ccc(OC)c(OC)c2)CC1 | 11.9 |
| O=C(CNC(=O)c1ccc(Br)o1)NNC(=O)c1ccccc1O | -2.55 |
| O=C(/C=C/c1ccc([N+](=O)[O-])cc1)NCc1ccco1 | -24.1 |
| O=C(NCC1CCCO1)c1cccc(Oc2ccc([N+](=O)[O-])cc2Cl)c1 (stereo not drawn) | -72.6 |
| Cc1ccc(NC2c3ccccc3C(=O)N2CCN2CCOCC2)cc1 (stereo not drawn) | -12.9 |
| O=C(Nc1nnc(-c2ccc(F)cc2)o1)c1ccc(S(=O)(=O)N2CCOCC2)cc1 | -6.82 |
| O=C1CCCN1CCCn1cnc2c([nH]c3ccc(F)cc32)c1=O | -42.2 |
| COc1cc2c(c3oc(=O)cc(CC(=O)O)c13)CCC(C)(C)O2 | -5.45 |
| CCN(CC)c1cc(C)c2cc(NC(=O)c3cccs3)ccc2n1 | -72.2 |
| NC(=O)CN1CCN(CCN2C(=O)c3cccc4cccc(c34)C2=O)CC1 | -5.61 |
| O=C(NCc1ccc(Cl)cc1)C1CCC(CNc2c(N3CCOCC3)c(=O)c2=O)CC1 (stereo not drawn) | 14.9 |
| Cc1csc(Nc2ccccc2C(F)(F)F)n1 | 6.46 |
| O=C(NCC1CCCO1)c1ccc(COc2ccccc2)cc1 (stereo not drawn) | -56.3 |
| CC(C)CNC(=O)C(=O)NCCCN1CCOCC1 | -61.6 |
| Br.O=C(CN1C2=NCCN2c2ccccc21)c1ccc(Br)cc1 | -67.6 |
| COc1ccc(S(=O)(=O)N(C)CC(=O)N2CCC(C)CC2)cc1Cl | -0.646 |

| SMILES | hERG current change (%, negative = inhibition) at 10uM [%] |
| --- | --- |
| COc1ccc([C@H]2CC(=O)C=C(c3cccc4c3Oc3ccccc3S4)C2)cc1 | -28.4 |
| O=C(Cn1ncc2c1-c1ccccc1OC2)N1CCN(Cc2ccccc2)CC1 | -68.5 |
| Cc1cccc(NC(=O)CSCC(=O)N(C)CC(=O)Nc2cccc(F)c2)c1 | -3.01 |
| O=C(NC(=S)Nc1ccccc1[N+](=O)[O-])c1ccccc1 | 6.17 |
| CCc1ccccc1NC(=O)CN1CCN(C(=O)CCC(=O)N2CCC(c3ccccc3)=N2)CC1 | -58 |
| CCOc1ccccc1N(C(=O)c1snc(C(N)=O)c1N)C(C(=O)NCCC(C)C)c1ccco1 (stereo not drawn) | -22.2 |
| Cc1ccc(NC(=O)CN2C(=O)c3ccccc3C2=O)nc1 | 6.21 |
| CCOc1ccc(S(=O)(=O)N2CCOCC2)cc1NC(=O)CN1C(=O)NC2(CCCC2)C1=O | 5.87 |
| Cl.NS(=O)(=O)c1ccc(CCNCc2cccs2)cc1 | 4.04 |
| CN1CCc2c(sc3c2C(=O)NC(c2ccc4c(c2)OCO4)N3)C1 (stereo not drawn) | -16.5 |
| CC(C)(/C=N/O)N(O)C=C1C=CC(=O)C=C1 | 5.81 |
| O=C(OC(c1ccccc1)c1nccc2ccccc12)c1cccc([N+](=O)[O-])c1 (stereo not drawn) | 8.01 |
| O=C(NC1CCN(S(=O)(=O)c2ccc(Cl)cc2)CC1)c1cccnc1 | 0.584 |
| CCNC(=O)NC(=O)CN(C)c1ccccc1 | 10.5 |
| O=C(O)c1cc(-c2cccs2)nc2ccc(Br)cc12 | 21 |
| CCC(C)(C)n1nnnc1C(c1ccc2ncccc2c1)N1CCN2CCCC2C1 (stereo not drawn) | -10.8 |
| C/C(=N\NC(=O)CC(C)C)c1c(C(F)(F)F)[nH]n(-c2nc3ccccc3s2)c1=O | 8.88 |
| O=C1Nc2ccccc2/C1=N\N1CCOCC1 | 2.95 |
| Cc1ccc(/C=C2\SC(=S)N(c3cccnc3)C2=O)cc1 | 18.9 |
| COc1ccccc1/C=C/CN1CCCCC1 | -2.31 |
| CCN(CC)C(=O)N1CCC(NC(=O)c2ccccc2)CC1 | 12.6 |

Reference: publication PMC4336329 (PLoS ONE, 2015)
